PubChem BioAssay AID485344 (National Center for Advancing Translational Sciences (NCATS), 2010)
Where “and” joins values, the source holds several entries; their conditions need not be identical. Equal values may be shown once. Among all 340,000 compounds or so, about 6,900 (2%) were called active. Rule as the data show it: active = inhibition above about 30%; inactive = below that, where a call was filed. Many of the other results were omitted from the sample, so actives are more common in it than they were. Some compounds were tested as several samples or in several runs, with calls that do not always agree.

biological target: D(2) dopamine receptor (Homo sapiens) (UniProt P14416); assay: HTS Assay for Allosteric Antagonists of the Human D2 Dopamine Receptor: Primary Screen for Antagonists; conditions: HEK293 TREx D2 cells, calcium flux, dopamine EC80; at 10 µM; stronger effect = higher value; also: 0% is about no effect
Summary of the method: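 Cells plated overnight at 30 C with tetracycline; no-wash calcium dye, 30–90 min RT; 10 s baseline; compound pinned; 180 s read; EC80 dopamine added; another 180 s read.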

Chain of D(2) dopamine receptor (Homo sapiens) (P14416 whole entry, looked up): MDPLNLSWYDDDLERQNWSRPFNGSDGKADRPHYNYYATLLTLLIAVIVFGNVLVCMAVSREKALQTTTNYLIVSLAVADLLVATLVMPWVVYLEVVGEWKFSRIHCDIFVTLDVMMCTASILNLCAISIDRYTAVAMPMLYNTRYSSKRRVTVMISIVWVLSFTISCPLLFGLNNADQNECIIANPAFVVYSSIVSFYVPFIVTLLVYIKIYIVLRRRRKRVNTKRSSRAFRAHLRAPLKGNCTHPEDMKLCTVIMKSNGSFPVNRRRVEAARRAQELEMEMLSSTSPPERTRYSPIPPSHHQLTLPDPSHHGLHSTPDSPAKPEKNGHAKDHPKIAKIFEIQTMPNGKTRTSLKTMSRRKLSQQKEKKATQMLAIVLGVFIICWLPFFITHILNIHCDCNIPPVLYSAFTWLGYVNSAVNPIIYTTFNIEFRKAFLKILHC

inhibition, 10.2% (inactive) and 47% (active):
CCc1nn(CCCN2CCN(c3cccc(Cl)c3)CC2)c(=O)n1CCOc1ccccc1

inhibition, inactive:
CCC(C)N(C(=O)CSc1ncnc2c1cnn2-c1ccccc1)C1CCS(=O)(=O)C1 (centres undefined) 1.86%
O=[N+]([O-])c1ccc(S(=O)(=O)Nc2cccc(-c3ccc(N4CCCC4)nn3)c2)cc1 -6.06%
O=C(CN1CCN(S(=O)(=O)c2cccc(Cl)c2)CC1)N1CCCCC1 14%
C/C(N)=C(/C#N)C(=O)COC(=O)CNS(=O)(=O)c1ccc(C)cc1 12.5%
O=C(CSc1nnc(Nc2ccccc2F)s1)NC1CCCC1 12.9%
COC(=O)c1ccc(Cc2ccccc2)o1 -18.3%
Cc1ccc(CN2CC(C(=O)NNC(=O)Cn3ccc(C(F)(F)F)n3)CC2=O)cc1 (centres undefined) 9.85%
C=C(C)COc1ccc(-c2nc(N)ncc2-c2ccccc2OC)c(O)c1 -11.9%
CCC(=O)c1ccc(OCC(=O)N(CC)CC2COc3ccccc3O2)cc1 (centres undefined) -1.9%
COc1cc(C(C)=O)ccc1OC(C)C(=O)Nc1ccc(S(=O)(=O)N2CCCC2)cc1 (centres undefined) -10.1%
CCOC(=O)c1c(C)[nH]c2c1-c1ccccc1C(=O)C2=O -2.67%
CC(C)OC(=O)CN1C(=O)C(=O)c2ccccc21 2.86%
COc1ccccc1CNC(=O)C1CCN(c2nc3ccccc3o2)CC1 9.79%
COc1cccc(OCCCN2CCCCCC2)c1 -12.6%
COc1ccc(-c2nc(CN3CCN(c4ncccn4)CC3)c(C)o2)cc1C 0.804%
O=c1oc2ccc(C#CC3(O)CCCCC3)cc2cc1-n1cc(-c2ccsc2)nn1 2.59%
Cc1[nH]c2ccccc2c1C(=O)CN1CC(C)CC(C)C1 (centres undefined) 14.4%
Cc1ccc(C)c(OCC(=O)NNC(=O)C2CCC2)c1 -10.9%
O=C(CN1CCCCCC1)Nc1ccc(S(=O)(=O)N2CCCCC2)cc1 -6.5%
Cc1ccc(C)c(NC(=O)COC(=O)CSc2ccccc2)c1 -6.28%
O=C(c1ccc(Cl)nc1)N1CCN(S(=O)(=O)c2ccc3c(c2)OCCO3)CC1 -22.8%
CCC(C)CCN1CCN=C1N(C)C (centres undefined) -4.14%
Cc1ccccc1-c1cc(C(=O)NCC2CC2)n(CC2CC(c3cccnc3)=NO2)n1 (centres undefined) 2.25%
Cc1cc(OCCN2CCCC2)ccc1C(C)C -8.05%
Nc1nc(SC23CC4CC(CC(C4)C2)C3)ns1 -8.79%
COc1ccc(OCCCCN2CCC(C)CC2)cc1 7.68%
Cc1ccc(S(=O)(=O)N(C)CC(=O)NCC(c2ccc(F)cc2)N2CCOCC2)cc1 (centres undefined) 12.3%
Cc1oc(-c2ccccc2F)nc1CS(=O)CC(=O)NCCN1CCCCC1C (centres undefined) -10.8%
COc1ccc(Cn2nnc3c(=O)[nH]c(C4CCN(C(=O)c5ccccc5Cl)CC4)nc32)cc1 5.81%
COC(=O)c1ccc(NS(=O)(=O)c2cc3c4c(c2)C(C)C(=O)N4CCC3)cc1 (centres undefined) 4.01%
Cc1cc(-c2nnc(CCC(=O)NC(c3ccccc3)c3ccccc3)o2)no1 4.61%
COCCN1C(=O)c2oc3c(C)cc(C)cc3c(=O)c2C1c1cccc(O)c1 (centres undefined) 8.13%
O=C(CCNC(=O)c1ccccc1)Nc1nc2ccccc2s1 9.78%
O=C(COC(=O)Cc1ccc(Br)cc1)Nc1ccc(N2CCOCC2)cc1 22.4%
CC(NC(=O)c1cc(-c2ccccc2)on1)c1ccccc1 (centres undefined) 11.6%
Cc1ccc(NC(=O)COC(=O)CNC(=O)c2ccc(Cl)cc2Cl)cc1S(=O)(=O)N1CCOCC1 -10.2%
Cc1ccc(S(=O)(=O)N2CCN(C(=O)CSc3cc(C)ccc3C)CC2)c(C)c1 12.2%
Cn1c(C(=O)NCCc2ccsc2)cc2c(=O)n(C)c3ccccc3c21 -0.277%
CC(Sc1nnc(-c2cccs2)n1C1CC1)C(=O)NCC1CCCO1 (centres undefined) 13.5%
COCCNc1nc(N)c([N+](=O)[O-])c(N2CCCCCC2)n1 -9.71%
CCCCn1c(N)c(N(CCC(C)C)C(=O)c2ccc(COc3ccccc3)o2)c(=O)[nH]c1=O -9.11%
Cc1ccc(S(=O)(=O)CCC(=O)OCC(=O)NCCc2ccc(S(N)(=O)=O)cc2)cc1 -1.28%
COc1ccc(S(=O)(=O)N2CCN(CC(=O)N3c4ccccc4CC3C)CC2)cc1OC (centres undefined) -15.7%
CC(C)OCCCNc1ncnc2c1[nH]c1ccc(F)cc12 -11.8%
O=C(c1ccc(Cl)cc1)c1cnc(Nc2ccccc2)s1 -15.9%
CS(=O)(=O)c1ccc2nc(NC(=O)CN3CCCCCC3)sc2c1 -16.3%
CCN(C(=O)COC(=O)c1c(NC(C)=O)sc(C)c1C)C1CCS(=O)(=O)C1 (centres undefined) 9.33%
O=C(CCc1ccccc1)Nc1ncc([N+](=O)[O-])s1 -6.9%
Cc1nc2ccccc2n1CC(O)c1ccccc1 (centres undefined) 2.64%
Cc1c(C(=O)OCC(=O)N2CCCC2=O)oc2ccccc12 10.7%
N#Cc1ccc(C(c2nnnn2CCc2ccccc2)N2CCCCCC2)cc1 (centres undefined) -12.6%
O=C(COC(=O)c1ccccc1SCC(=O)NC1CCCCC1)NC1CCCCC1 -0.864%
N#CCCN(C(=O)COC(=O)C1CCN(c2ccc(C(F)(F)F)cn2)CC1)c1ccc(F)cc1 5.59%
Cc1c(NS(=O)(=O)c2cc(C(=O)NCCc3ccc(F)cc3)cc(Cl)c2Cl)c(=O)n(-c2ccccc2)n1C 0.733%
COc1ccc(CN2CCN(C(=O)c3cc(C4CC4)nn3-c3ccccc3)CC2)cc1F -4.93%
CSc1ccccc1C(=O)OCC(=O)N1CCN(C(C)=O)CC1 0.24%
CC(=O)c1cc(CN2CCC(C(=O)Nc3cccc(-c4cscn4)c3)CC2)cs1 10.7%
CCOC(=O)N1CCN(C(=O)c2ccccc2N(Cc2ccccc2)S(=O)(=O)c2ccc(OC)cc2)CC1 -13.3%
COc1cccc(C2=CC(=O)C[C@H](c3ccc(OC)c(OC)c3)C2)c1 9.37%
O=C(CC1SC(N2CCCC2)=NC1=O)Nc1ccc(C(=O)NCCc2ccc(F)cc2)cc1 (centres undefined) -4.16%
O=C(CSc1nc2ccccc2c(=O)n1CCCO)NC1CC1 -4.48%
Cc1cccc(C(=O)OC(C)CN2CCCC2)c1 (centres undefined) -14%
c1ccc2cc(OCCN3CCCC3)ccc2c1 6.73%
O=C(c1cccc(Cl)c1)N1CCN(Cc2ccccc2)CC1 7.63%
Cc1ccc(S(=O)(=O)N2CCN(C(=O)COC(=O)c3c(C)cc(C)cc3C)CC2)c(C)c1 -0.571%
CCN(CC(=O)NCc1cccs1)C(=O)/C=C/c1ccc(C)cc1 0.23%
O=C(CSc1nc2ccccc2[nH]1)N/N=C/C=C\c1ccccc1[N+](=O)[O-] -1.1%
O=C(Nc1ccccc1F)c1ccc(S(=O)(=O)N2CCCCCC2)cc1 -10.1%
Cc1ccccc1OCCC(=O)OCC(=O)NCCc1ccc(S(N)(=O)=O)cc1 -20%
CCOc1ccc(C(=O)CCC(=O)NC2=NCCS2)cc1 -11.7%
CC1CCN(CC(O)COc2ccc(C(=O)c3ccccc3)cc2)CC1 (centres undefined) 2.36%
CCc1ccc(N2CC(C(=O)N3CCCCCC3)CC2=O)cc1 (centres undefined) -11.6%
CCN(CC)S(=O)(=O)c1cc(C(=O)Nc2cc(S(=O)(=O)N3CCOCC3)ccc2N2CCCC2)ccc1F -9.39%
COc1ccc(C(=O)NCc2ccc(C)cc2)cc1S(=O)(=O)N1CCCC1 -8.88%
CC(=O)c1c(C)[nH]c(C(=O)COc2ccc3c(C)cc(=O)oc3c2)c1C 1.65%
Cc1ccc(CN2CCN(/N=C/c3ccco3)CC2)c(C)c1 -9.84%

inhibition, active:
Cc1cc(NC(=O)Nc2ccc(Cl)cc2)n(-c2ccccc2)n1 40.6%
COc1ccc(Cc2nnnn2CC(=O)O)cc1 35.2%
CCN(CC)CCNC(=O)c1cc(S(C)(=O)=O)ccc1OC 99%
O=S(=O)(c1ccccc1)c1nc(-c2ccccc2)oc1NCCCN1CCOCC1 47.7%
COc1ccc(N(CC(=O)N/N=C/c2cccc3c2OCCO3)S(=O)(=O)c2ccc(NC(C)=O)cc2)cc1 44.5%
COc1cc(OC)cc(C(=O)NCC(=O)N2CCCCCCC2)c1 33.6%
Nc1nc(SCc2ccc([N+](=O)[O-])cc2)c2ncn(C3OC(CO)C(O)C3O)c2n1 (centres undefined) 36.3%
Cc1ccccc1C(OCCN(C)C)C1CCCCC1 (centres undefined) 86.8%
c1ccc2cc3[nH]c(CN4CCCCC4)nc3cc2c1 58.4%
O=C(c1ccc2c(c1)OCCO2)C1CCN(S(=O)(=O)c2cccc(F)c2)CC1 61.3%
Cc1ccc(-c2nc(CSCC(=O)NC3CCN(Cc4ccccc4)CC3)c(C)o2)cc1 47.3%
CCc1ccc(CCC(=O)Nc2ccc(S(N)(=O)=O)cc2)o1 43.5%
COc1ccccc1N1CCN(C(=O)c2c(-c3c(Cl)cccc3Cl)noc2C)CC1 40%
O=C(CC1(O)C(=O)N(CN2CCOCC2)c2ccccc21)c1ccccc1 (centres undefined) 30.3%
CC1CCCCC1NC(=O)CO/N=C/c1ccc(OC(F)F)cc1 (centres undefined) 34.1%
CC(CCc1ccc(O)cc1)NCc1ccc(Cl)cc1Cl (centres undefined) 57%
CCn1c(C)c(C)c2cc(C(=O)N3CCN(c4cccc(C)c4C)CC3)ccc21 35.7%
